Laboratory results from PubChem BioAssay AID1839 (Johns Hopkins Ion Channel Center, 2009).
Hit rate of the full screen: of about 2,400 compounds, about 220 (9.2%) were called active. The sample as a whole holds a higher share of actives than the screen did. A number with no mark means an inactive call.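 The calls were made as follows: active = signal change above the mean of dofetilide-free buffer controls plus 3 SD, so a positive margin; inactive = the rest.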

Assay: thallium signal changes without hERG – cell-based, CHO-K1 parental line, FluxOR thallium flux, counter-screen for hERG block protection project, confirmation (AID 1839);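 also: compounds applied alone with no dofetilide to cells lacking hERG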
Conditions: CHO-K1 parental cells, FluxOR thallium flux fluorescence; at 10 µM

Structure (SMILES) | signal change vs control minus 3*SD hit threshold (margin above threshold, higher = more increase)
C/C(=N\NC(N)=S)c1cccnc1 | -29.6%
CC(C)CN1C(=O)/C(=C/c2ccco2)NC1=S | -30.9%
COc1ccccc1C(=O)NC(=S)NNC(=O)c1sc2ccccc2c1Cl | 23.2% (active)
COc1cccc(NC(=O)c2nn(-c3ccc(OC)cc3OC)c(=O)c3ccccc23)c1 | -26.1%
CC1CCc2c(sc3[nH]c(=S)n(C)c(=O)c23)C1 (stereo not given) | 23.8% (active)
Cc1cccc(C(=O)NC(=S)N(C)C2CCCCC2)c1 | -9.9%
COc1ccc(NC(=O)C(=O)NNC(=O)c2cccs2)c(OC)c1 | -7.2%
COC(=O)c1ccc(-n2c(C)nc(=O)c(-c3ccccc3)c2C)cc1 | -20.1%
CCn1c(=S)[nH]c2sc3c(c2c1=O)CCCCC3 | 37.1% (active)
Cc1nc(NCc2cccnc2)c2c3c(sc2n1)CC(C)CC3 (stereo not given) | 5.6% (active)
Oc1ccc(N=Nc2ccccc2-c2nn[nH]n2)c(O)c1 | -14.2%
Cc1ccccc1NC(=O)CN1C(=O)S/C(=C\c2ccc(-c3cccc(C(=O)O)c3C)o2)C1=O | -33.5%
S=C(NCCc1ccccc1)N/N=C/c1c(Cl)cccc1Cl | -34.7%
CN1C(=O)CSc2ccc(NC(=O)N3CCc4ccccc43)cc21 | -32.3%
C=CCn1c(=S)[nH]c2cc(-c3ccccc3)sc2c1=O | -25.2%
O=c1c(-c2cccc3ccccc23)[n+]([O-])c2ccccc2n1O | -12.8%
O=c1c2ccc(Cl)cc2nc(-c2ccc([N+](=O)[O-])cc2)n1O | -15.4%
Cc1c(C)c2ccc(OCC(=O)N[C@@H](Cc3ccccc3)C(=O)O)cc2oc1=O | -15.2%
Cc1ccc(C(=O)NNC(=S)NC(=O)c2ccc(Cl)cc2)cc1 | -46.2%
CCCN(Cc1ccccc1)C(=S)NC(=O)c1ccccc1[N+](=O)[O-] | 24.3% (active)
Cc1cc(S(=O)(=O)N2CCOCC2)ccc1OCC(=O)NCc1ccco1 | -27.2%
COc1ccccc1C(=O)NNC(=O)C(=O)NC(C)(C)C | -7.1%
COc1cccc(C(=O)/C=C/Nc2ccc(S(=O)(=O)Nc3cnc4ccccc4n3)cc2)c1 | -33.7%
Cc1nn(C(=O)CNC(=O)c2ccccc2)c(C)c1C | -23.2%
COc1ccc(C(=O)NC(=S)N2CCC(C)CC2)cc1Br | -12.4%

Structure (SMILES) | signal change vs control minus 3*SD hit threshold (margin above threshold, higher = more increase)
O=c1c(Cc2ccccc2)c(O)nc2n1CCCS2 | -25.5%
COc1cccc(-n2nc(C(=O)O)c3ccccc3c2=O)c1 | 4.7% (active)
O=C(Nc1nnc(-c2ccc3c(c2)CCCC3)o1)C1COc2ccccc2O1 (stereo not given) | -35%
CC(=O)NC1C(Oc2ccccc2C)OC(CO)C(O)C1O (stereo not given) | -23.9%
Cc1ccc(NC(=S)c2nc3ccccc3s2)cc1 | -24.9%
Cc1ccc(-c2nc3c(Cl)cc(Cl)cc3c(=O)n2O)cc1 | 65.6% (active)
COC(=O)C1=NN(C(=O)c2ccc(C)cc2)C(O)(c2ccc(Cl)cc2)C1 (stereo not given) | 46.4% (active)
O=C(Nc1ccc(Cl)cc1)Nn1cnnc1 | -19.6%
COc1ccc(-c2nc(=S)c3ccc4ccccc4c3[nH]2)cc1 | 32.2% (active)
O=C(Nc1cccnc1)c1ccc(COc2cc(Cl)ccc2Cl)o1 | -33.5%
CCN(Cc1ccccc1)C(=S)NC(=O)c1ccccc1Br | 27% (active)
CCc1ccc(OCC(=O)Nc2ncn[nH]2)cc1 | -35.2%
CN(C)c1ccc(N=Nc2ccc(C(=O)O)cc2)cc1 | -27.2%
O=C(O)CSc1nc2ccccc2nc1Cc1ccccc1F | -22.7%
O=C(NC(=S)N(CCc1ccccc1)CCc1ccccc1)c1ccco1 | -17.5%
O=C(O)c1ccccc1NC(=O)c1cc2ccccc2oc1=O | -21.3%
CCOC(=O)C1=NN(C(=O)c2cccc(Br)c2)C(O)(C(C)(C)C)C1 (stereo not given) | 49.8% (active)
c1ccc(CCCNc2ncnc3nc[nH]c23)cc1 | -18.5%
Cc1nnc(SCc2cc(=O)oc3cc(O)ccc23)n1Cc1ccccc1 | -27.2%
C/C(=N/NC(=O)c1ccncc1)c1ccc2c(c1)OCO2 | -30.7%
Cc1cccc(NC(=O)CCNC(=O)c2ccco2)c1C | -27.7%
COc1ccc(NC(=O)CSCC(=O)Oc2c(OC)cccc2OC)cc1 | -30.4%
O=C(CCC(=O)Nc1ccccc1)NNC(=O)c1ccco1 | -34.1%
CCOc1ccc(N)c(SSc2cc(OCC)ccc2N)c1 | -32.6%
COc1ccc(NC(=O)C(=O)NNC(=O)COc2ccc(OC)cc2)cc1 | -38%
